Several values for one entry are separate records, joined by “and”; a condition that tells them apart may be missing. Equal values may be shown once. Records with an inconclusive call do not appear. Activity calls are given as the source filed them. Unless noted, the call rests on the fitted dose curve; in most records, active means well fitted curve in the direction sought with a large enough effect; inconclusive means small, poorly fitted or top-dose-only effect, or another doubt; inactive means no such curve, though single readings can be large; an effect the other way counts as inactive or inconclusive.
What was measured:
[1] = target: Tyrosine-protein kinase Yes (Homo sapiens) (UniProt P07947); assay: qHTS for small molecule inhibitors of Yes1 kinase: Primary Screen (AID 686947);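 further: plate controls were DMSO with enzyme for no effect and no-enzyme DMSO wells for full effect; nearly all actives have a fitted effect of over 60% in size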
Outline: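 Yes1 (4 nM) preincubated 20 min with compound, then 60 min room-temperature reaction with 0.1 mM ATP and 0.3 mg/mL poly(E4Y) in pH 7.5 Tris, 10 mM MgCl2. ADP measured by ADP-Glo luminescence, normalised to enzyme/no-enzyme controls.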

[2] = qHTS for small molecule inhibitors of Yes1 kinase: Counter Assay (AID 686950);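 further: no kinase present so only ADP-Glo detection of a fixed ADP amount is tested; luminescence from ADP-Glo reporting ADP in a fixed ATP and ADP mixture; 0% = DMSO wells with ATP plus ADP and -100% = ATP-only wells without ADP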
Outline: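 Luminescence read-out from ADP-Glo quantifies a fixed ADP amount (0.02 mM ADP with 0.08 mM ATP) after 60 min at room temperature; signal is normalized between DMSO wells with ATP/ADP and with 0.1 mM ATP alone.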

[3] = qHTS profiling for inhibitors of Plasmodium falciparum (3D7) proliferation (AID 743322; call rule not given here;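 further: infected erythrocytes exposed to compound for 72 h before lysis; 100% = DMSO vehicle wells and 0% = 0.29 µM artemisinin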); settings: P. falciparum 3D7 proliferation; at 28.7 µM (top of the series)
Outline: (§1)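 Erythrocytes infected with P. falciparum (0.3% parasitemia, 2.5% hematocrit) incubated with compounds 72 h at 37 C, 5% CO2. Lysis with saponin/Triton buffer containing SYBR Green I, overnight at room temperature in the dark; DNA fluorescence (485/535 nm) normalised to 0.29 uM artemisinin and DMSO.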

[4] = qHTS profiling for inhibitors of Plasmodium falciparum (DD2) proliferation (AID 743323; call rule not given here); settings: lower = more inhibition; at 28.7 µM (top of the series)
Outline: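 1536-well qHTS; infected RBCs 0.3% parasitemia/2.5% Hct final; cpd 72 h 37 C 5% CO2; lysis buffer + SYBR Green I, o/n RT dark; FI 485/535; norm. to 0.29 uM artemisinin and DMSO, plate-stack corrected.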

[5] = qHTS profiling for inhibitors of Plasmodium falciparum (HB3) proliferation (AID 743324); settings: Plasmodium falciparum HB3 blood-stage proliferation; at 28.7 µM (top of the series);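 further: 100% = DMSO vehicle wells and 0% = artemisinin-treated control wells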
Outline: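 P. falciparum HB3 grown in erythrocytes (0.3% parasitemia, 2.5% hematocrit final) with compound for 72 h at 37 C, 5% CO2. Parasite DNA detected by SYBR Green after saponin/triton lysis overnight; normalized to 0.29 uM artemisinin and DMSO.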

[6] = qHTS profiling of the MIPE4 collection as inhibitors of Plasmodium falciparum (3D7) proliferation (AID 743344; call rule not given here;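 further: scaled between DMSO vehicle wells and 0.29 µM artemisinin as full inhibition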); settings: P. falciparum 3D7 in erythrocytes, SYBR Green DNA fluorescence, 72 h; at 28.5 µM (top of the series) unless noted
Outline: as §1

[7] = qHTS profiling of the MIPE4 collection as inhibitors of Plasmodium falciparum (DD2) proliferation (AID 743345; call rule not given here); settings: P. falciparum Dd2 in erythrocytes, SYBR Green DNA, 72 h; at 28.5 µM (top of the series) unless noted
Outline: as §1

[8] = qHTS Assay for Identifying Gametocytocidal Compounds (AID 743244);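 further: on the % scale 0 is the no-effect control and ±100 the full control effect; actives lower the fluorescent signal which means gametocytes are killed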; settings: P. falciparum 3D7 stage III-V gametocytes, alamarBlue, 72 h; max response: stronger effect = lower value
Outline: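 Late gametocytes (III–V), P. falciparum 3D7; 72 h drug, then 24 h alamarBlue; resazurin reduction read by fluorescence.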

[9] = target: Arylsulfatase A (Homo sapiens) (UniProt P15289); assay: qHTS screen for enhancers of Arylsulfatase A (ASA1): LOPAC Validation Assay (AID 720538); settings: outcome: dose series up to 57.5 µM
Outline: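 SV40-transformed fibroblasts from an MLD patient (ASA-I179S) were treated with compound for 48 h at 37 C. They were then lysed with 0.5 mM pNCS substrate (final) for 14 h at room temperature and stopped with NaOH; signal read by fluorescence (Ex 525/Em 598 nm), with increase denoting enhanced activity.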

[10] = qHTS for compounds that reverse cellular toxicity of Amyloid beta (A-beta) peptide in yeast: LOPAC Validation Assay (AID 720559);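 further: plate controls were DMSO for no effect and equimolar ferric chloride plus clioquinol rescue for full effect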
Outline: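 Yeast expressing toxic A-beta grown with pinned compounds at 30 C for 48 hr. Growth measured as absorbance at 600 nm; data normalized to DMSO and to an equimolar FeCl3/clioquinol mixture as positive control.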

[11] = qHTS for Activators of Parkin Expression: LOPAC Validation Assay (NLuc Reporter) (AID 720572;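 further: 0% = DMSO and 100% = positive control compound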)
Outline: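 Parkin promoter-driven FLuc/NLuc neuronal reporter cells; 24 h plating, 7-pt dose response, 24 h at 37 C/5% CO2; FLuc then NanoLuc reagent, 10 min each, luminescence; DMSO/positive control normalized.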

[12] = qHTS for Activators of Parkin Expression: LOPAC Validation Assay (FLuc Reporter) (AID 720573;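 further: 0% = DMSO and 100% = positive control compounds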)
Outline: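 Neuronal cell line stably expressing FLuc/NLuc coincidence reporter under the Parkin promoter, 1,500 cells/well, dosed 24 h after seeding in 7-point series for 24 h at 37 C. FLuc luminescence read; normalized to DMSO and positive control (100%).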

[13] = target: Hexokinase-4 (Homo sapiens) + Glucokinase regulatory protein (Homo sapiens) (UniProt P35557+Q14397); assay: qHTS assay for inhibitors of recombinant human GCK-GKRP interaction: Diaphorase-coupled assay (AID 743205)
Outline: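 Compounds pre-incubated 20 min with substrate, then 10 nM GST-GCK with 10 nM FLAG-GKRP added. GCK activity coupled via G6PDH and diaphorase to resorufin (5 mM glucose, 0.4 mM ATP, 0.15 mM NADP+, pH 7.6), read kinetically over 30 minutes at Ex 525/Em 590 nm.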

Sequence of Tyrosine-protein kinase Yes (Homo sapiens) (P07947 whole entry, looked up): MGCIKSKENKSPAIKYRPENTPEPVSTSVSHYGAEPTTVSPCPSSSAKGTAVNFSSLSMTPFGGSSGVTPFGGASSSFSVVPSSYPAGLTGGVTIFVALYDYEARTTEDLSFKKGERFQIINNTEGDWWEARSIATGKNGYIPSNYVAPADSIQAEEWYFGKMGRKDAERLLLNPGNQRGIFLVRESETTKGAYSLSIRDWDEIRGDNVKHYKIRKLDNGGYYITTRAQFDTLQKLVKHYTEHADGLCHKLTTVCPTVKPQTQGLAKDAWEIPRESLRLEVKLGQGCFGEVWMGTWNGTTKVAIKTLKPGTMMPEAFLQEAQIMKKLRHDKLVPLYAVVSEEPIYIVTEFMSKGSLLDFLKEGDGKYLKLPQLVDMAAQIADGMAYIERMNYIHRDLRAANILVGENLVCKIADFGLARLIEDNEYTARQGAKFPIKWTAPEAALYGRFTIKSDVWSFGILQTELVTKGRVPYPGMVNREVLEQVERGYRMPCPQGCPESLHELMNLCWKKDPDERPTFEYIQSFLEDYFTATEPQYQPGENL
Sequence of Arylsulfatase A (Homo sapiens) (P15289 whole entry, looked up): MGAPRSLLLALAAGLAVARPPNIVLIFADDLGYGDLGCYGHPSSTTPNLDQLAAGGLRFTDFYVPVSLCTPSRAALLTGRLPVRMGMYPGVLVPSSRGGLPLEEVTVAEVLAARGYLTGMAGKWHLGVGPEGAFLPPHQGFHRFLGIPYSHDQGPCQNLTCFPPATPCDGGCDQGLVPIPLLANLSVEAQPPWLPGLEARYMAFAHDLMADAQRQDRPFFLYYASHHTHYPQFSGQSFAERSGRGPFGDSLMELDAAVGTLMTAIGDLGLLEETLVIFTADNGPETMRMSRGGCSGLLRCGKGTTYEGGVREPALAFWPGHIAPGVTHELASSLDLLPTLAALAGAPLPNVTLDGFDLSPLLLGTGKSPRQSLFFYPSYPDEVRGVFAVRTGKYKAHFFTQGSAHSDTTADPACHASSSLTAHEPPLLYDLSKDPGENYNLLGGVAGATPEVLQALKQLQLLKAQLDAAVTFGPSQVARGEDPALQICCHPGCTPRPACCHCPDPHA
Sequence of Hexokinase-4 (Homo sapiens) + Glucokinase regulatory protein (Homo sapiens) (P35557 whole entry, looked up): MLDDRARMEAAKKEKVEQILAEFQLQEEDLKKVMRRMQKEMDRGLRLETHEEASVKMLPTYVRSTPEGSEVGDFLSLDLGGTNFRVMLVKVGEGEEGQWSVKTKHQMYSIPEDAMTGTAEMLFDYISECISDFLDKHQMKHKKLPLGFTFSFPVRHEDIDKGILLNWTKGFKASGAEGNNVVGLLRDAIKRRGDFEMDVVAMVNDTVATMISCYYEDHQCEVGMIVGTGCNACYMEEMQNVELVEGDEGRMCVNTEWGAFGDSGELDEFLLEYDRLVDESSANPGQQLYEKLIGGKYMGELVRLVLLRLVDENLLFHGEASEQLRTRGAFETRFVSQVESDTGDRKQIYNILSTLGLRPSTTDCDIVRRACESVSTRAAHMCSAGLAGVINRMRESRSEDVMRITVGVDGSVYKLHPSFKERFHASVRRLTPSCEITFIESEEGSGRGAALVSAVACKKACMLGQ
Sequence of Hexokinase-4 (Homo sapiens) + Glucokinase regulatory protein (Homo sapiens) (Q14397 whole entry, looked up): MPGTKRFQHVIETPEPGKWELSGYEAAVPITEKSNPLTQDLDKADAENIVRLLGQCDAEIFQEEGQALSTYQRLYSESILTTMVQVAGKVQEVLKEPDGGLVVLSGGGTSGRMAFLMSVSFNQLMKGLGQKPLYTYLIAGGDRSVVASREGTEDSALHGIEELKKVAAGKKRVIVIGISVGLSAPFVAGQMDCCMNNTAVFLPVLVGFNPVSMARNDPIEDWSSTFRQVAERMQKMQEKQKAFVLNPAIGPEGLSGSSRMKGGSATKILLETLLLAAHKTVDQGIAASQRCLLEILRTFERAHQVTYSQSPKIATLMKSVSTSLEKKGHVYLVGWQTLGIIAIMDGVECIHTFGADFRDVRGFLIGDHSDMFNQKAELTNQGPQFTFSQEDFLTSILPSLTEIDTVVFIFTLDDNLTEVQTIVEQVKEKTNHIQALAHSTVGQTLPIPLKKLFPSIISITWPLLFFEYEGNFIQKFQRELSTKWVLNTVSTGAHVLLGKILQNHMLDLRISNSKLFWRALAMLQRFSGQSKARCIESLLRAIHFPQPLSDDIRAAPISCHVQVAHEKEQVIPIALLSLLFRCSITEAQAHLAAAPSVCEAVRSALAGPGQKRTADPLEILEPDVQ

Compound	Potency [1]	outcome [2]	remaining parasite growth % (stronger effect = lower value) [3]	activity, percent of control [4]	remaining proliferation (% of control), lower = more inhibition [5]	parasite growth, % of DMSO control [6]	parasite growth remaining, % of DMSO control (lower = more inhibition) [7]	max response [8]	outcome [9]	outcome [10]	Potency [11]	Potency [12]	outcome [13]
CCOc1ccc(Nc2nc(-c3c(C)nc4ccccn34)cs2)cc1	inactive	inactive	2.43%	5.76%	7.43%	11.9%	17.3%						
CC(=O)Nc1ccc([C@H](C)C(=O)Nc2ncc(C(C)C)s2)cc1		inactive	95.5%	101%	93.4%	5.36%	104%	12.4% (inactive)					
CCN1CCC[C@H]1CNC(=O)c1cc(S(N)(=O)=O)ccc1OC								11.5% (inactive) and 6.55% (inactive)	inactive	inactive	inactive	inactive	inactive
CO[C@H]1C=CC=C(C)C(=O)NC2=CC(=O)C(NCCN(C)C)=C(C[C@@H](C)C[C@H](OC)[C@@H](O)[C@@H](C)C=C(C)[C@@H]1OC(N)=O)C2=O	inactive	inactive	-0.553%	-0.115%	-2.33%	5.12%	6.82%						
COC(=O)[C@@H]1[C@H]2C[C@H]3c4[nH]c5ccccc5c4CCN3C[C@@H]2CC[C@@H]1O								29.3% (inactive) and 18.6% (inactive)	inactive; inhibitor; fitted 2.3934 uM	inactive	inactive	inactive	inactive
CCN(CC)CCOC(=O)c1ccc(N)cc1								17.2% (inactive) and 7.74% (inactive)	inactive	inactive	inactive	inactive	inactive
CC(C)(C)C(=O)Oc1ccc2c(c1)nc(NC(=O)c1cccc([N+](=O)[O-])c1)n2CCCO		inactive	92%	82%	53.3%	21.2%	46.4%	2.9% (inactive)					
COc1cccc2c1CCCC2CCCN1CCN(C2CCCCC2)CC1 (configuration not stated)	inactive	inactive	-0.577%	3.08%	1.97%		54.8%						

Source: PubChem BioAssay (NCATS)
